The source of these data is PubChem BioAssay (Tox21).

Several values for one entry are separate records, joined by “and”; a condition that tells them apart may be missing. Equal entries are not always repeated. Inconclusive results are not listed. A structure can be active in one record and inactive in another. Activity calls are given as the source filed them. Unless noted, calls come from the whole dose curve; as a rule, active = well fitted curve in the direction sought with a large enough effect in the repeat runs; inconclusive = weak or mixed curves; inactive = no such curve, though single readings can be large; an effect the other way counts as inactive or inconclusive.

The nature of assay [1]: qHTS assay for small molecule agonists of the p53 signaling pathway (AID 651631; calls by dose curve; note: nearly all actives have a fitted effect of over 15% in size; note: potency is the fitted concentration of half-maximal effect). Put shortly: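 Agonist mode screen using a stably integrated beta-lactamase gene under p53 response elements in HCT-116 cells. Compound exposure lasts 16 h at 37 °C; fluorescence intensity is measured following 2 h FRET substrate loading.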
A general note: In qHTS, concentration-response curves come from the screen itself.

The nature of assay [2]: qHTS assay for small molecules that induce genotoxicity in human embryonic kidney cells expressing luciferase-tagged ATAD5 (AID 651632). Note: nearly all actives have a fitted effect of over 15% in size. Put shortly:
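ATAD5-luc HEK293T, 2,000 cells/well; cpd or DMSO pin-transferred; 16 hr, 37C/5% CO2; Amplite 30 min RT; luminescence.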

The nature of assay [3]: qHTS assay for small molecules that induce genotoxicity in human embryonic kidney cells expressing luciferase-tagged ATAD5 - cell viability (AID 651634; calls by dose curve; note: nearly all actives have a fitted effect of over 25% in size). In short, it runs like this:
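Fluorescence from CellTiter-Fluor, reporting protease activity within live cells, served as the viability read-out. HEK293T cells carrying luciferase-tagged ATAD5 had been treated with compound for 15.5 hr at 37C.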

A short description of assay [4]: qHTS assay for small molecule disruptors of the mitochondrial membrane potential - cell viability (AID 720634; calls by dose curve;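 note: human HepG2 liver cancer cells; series mostly up to about 83 µM; nearly all actives have a fitted effect of over 20% in size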). Put shortly:
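Cells: HepG2, 2,000/well, attached overnight. Compound 1 hr, 37 C/5% CO2. +m-MPI dye, +CellTiter-Glo 30 min RT. Readout: luminescence (ATP).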

The nature of assay [5]: qHTS assay for small molecule disruptors of the mitochondrial membrane potential (AID 720635). Note: potency is the fitted concentration of half-maximal effect. In short, it runs like this: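 HepG2 cells (2,000/well) attached overnight at 37C, then took compound for 1 hr at 37C, 5% CO2. Mito-MPS dye was added for 30 min; fluorescence was read at 490/535 nm (monomers) and 540/590 nm (aggregates).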
A short description of assay [6]: qHTS assay to test for compound auto fluorescence at 590 nm (red) in HepG2 cells (AID 720674). Put shortly: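 Intrinsic compound fluorescence in the red window (Ex/Em 540/590 nm) is measured in attached HepG2 cells exposed for 1 hr, DMSO vehicle as baseline, benchmarked to Rose Bengal sodium.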
Assay [7] in a line: qHTS assay to test for compound auto fluorescence at 460 nm (blue) in HEK293 cells (AID 720678). Note: potency is the fitted concentration of half-maximal effect. In short, it runs like this: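 HEK293, 2,000 cells/well, 10% dialyzed FBS; attach 4-5 hr 37C; pin compound or DMSO; o/n 37C/5% CO2; fluorescence 405/460 nm; triamterene-equivalent units.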
Assay [8] in a line: qHTS assay to test for compound auto fluorescence at 535 nm (green) in HEK293 cells (AID 720680).
The nature of assay [9]: qHTS assay to test for compound auto fluorescence at 460 nm (blue) in HEK293 cell free culture (AID 720681). Note: potency is the fitted concentration of half-maximal effect. Put shortly:
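Test compounds were pinned into cell-free culture medium (DMEM with 10% FBS) and fluorescence was read directly at Ex/Em 405/460 nm. Signals were expressed as fluorescence equivalents of triamterene, with DMSO vehicle as control.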

A short description of assay [10]: qHTS assay to test for compound auto fluorescence at 535 nm (green) in HEK293 cell free culture (AID 720682). Put shortly:
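No cells present: wells hold DMEM supplemented with 10% FBS, into which compound or vehicle is pinned. Green emission is then recorded (485 nm excitation, 535 nm emission) and scaled to fluorescein.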

Assay [11] can be described thus: qHTS assay to test for compound auto fluorescence at 590 nm (red) in HepG2 cell free culture (AID 720684). In short, it runs like this:
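Red fluorescence (540 nm excitation, 590 nm emission) was measured after compound transfer into cell-free MEM supplemented with 10% FBS. Values are equivalencies against Rose Bengal sodium.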

Assay [12] is described as follows: qHTS assay to test for compound auto fluorescence at 460 nm (blue) in HepG2 cell free culture (AID 720685). Note: potency is the fitted concentration of half-maximal effect. Put shortly: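 Compound (23 nL) or DMSO pinned into cell-free MEM with 10% FBS; blue fluorescence read at 405/460 nm excitation/emission, expressed as auto-fluorescence equivalency to triamterene.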
A short description of assay [13]: qHTS assay to test for compound auto fluorescence at 535 nm (green) in HepG2 cell free culture (AID 720686).
Assay [14] in a line: qHTS assay to test for compound auto fluorescence at 460 nm (blue) in HepG2 cells (AID 720687). Note: potency is the fitted concentration of half-maximal effect. Put shortly:
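Cells (2,000/well in MEM with 10% FBS) attached overnight at 37 C, then were exposed to compound or DMSO for 1 hr at 37 C, 5% CO2. Fluorescence read at Ex/Em 405/460 nm, expressed as triamterene-equivalent signal.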

The nature of assay [15]: qHTS assay to test for compound auto fluorescence at 535 nm (green) in HepG2 cells (AID 720675).
Assay [16] can be described thus: qHTS assay to test for compound auto fluorescence at 590 nm (red) in HEK293 cell free culture (AID 720683). Put shortly:
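Tox21 10K library compounds were pinned into cell-free DMEM with 10% FBS and fluorescence was read at excitation 540 nm. Activity is expressed as Rose Bengal sodium equivalency.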

Assay [17] has as its target Glucocorticoid receptor (Homo sapiens) (UniProt P04150). The experiment in a line: qHTS assay to identify small molecule agonists of the glucocorticoid receptor (GR) signaling pathway (AID 720691; active = well fitted activation curve with a large enough effect in the signal ratio in the repeat runs, not every such curve was filed as active; the % refers to the signal ratio). Put shortly:
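Fluorescence intensity from LiveBLAzer B/G FRET substrate (2 h, room temperature) reports beta-lactamase expression driven by the glucocorticoid response element in GR-bla HeLa cells after 18 h compound exposure at 37 C.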

For assay [18] the target is unchanged. The experiment in a line: qHTS assay to identify small molecule antagonists of the glucocorticoid receptor (GR) signaling pathway (AID 720692; active = well fitted inhibition curve with a large enough effect in the signal ratio in the repeat runs, not every such curve was filed as active; the % refers to the signal ratio). In short, it runs like this: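 HeLa GR-bla cells; cmpd + dex 5 nM final, 18 h 37 C; LiveBLAzer B/G FRET substrate 2 h RT; fluorescence intensity read. Antagonist mode, qHTS.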
Assay [19] is described as follows: qHTS assay to test for compound auto fluorescence at 590 nm (red) in HEK293 cells (AID 720679). Put shortly: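 Intensity at 540nm excitation and 590nm emission is reported as Rose Bengal sodium-equivalent autofluorescence. Measurements followed overnight exposure (37C, 5% CO2) of HEK293 cells, 2,000 per well, to 23 nL compound.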
Assay [20] can be described thus: qHTS assay for small molecule agonists of the p53 signaling pathway - cell viability (AID 651633; calls by dose curve; note: nearly all actives have a fitted effect of over 30% in size; note: potency is the fitted concentration of half-maximal effect). In short, it runs like this:
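p53RE-bla cells, seeded at 4,000 per well and rested 5 h at 37 C/5% CO2, received compounds in DMSO for 16 h at 37 C. CellTiter-Glo was then added, and luminescence was read after 30 min at room temperature to gauge cytotoxicity.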
% is set by controls: 0 for no effect and ±100 for the full control effect; tags give direction and shape of the fitted curve or compound fluorescence and quenching.

Glucocorticoid receptor (Homo sapiens), sequence (P04150 whole entry, looked up): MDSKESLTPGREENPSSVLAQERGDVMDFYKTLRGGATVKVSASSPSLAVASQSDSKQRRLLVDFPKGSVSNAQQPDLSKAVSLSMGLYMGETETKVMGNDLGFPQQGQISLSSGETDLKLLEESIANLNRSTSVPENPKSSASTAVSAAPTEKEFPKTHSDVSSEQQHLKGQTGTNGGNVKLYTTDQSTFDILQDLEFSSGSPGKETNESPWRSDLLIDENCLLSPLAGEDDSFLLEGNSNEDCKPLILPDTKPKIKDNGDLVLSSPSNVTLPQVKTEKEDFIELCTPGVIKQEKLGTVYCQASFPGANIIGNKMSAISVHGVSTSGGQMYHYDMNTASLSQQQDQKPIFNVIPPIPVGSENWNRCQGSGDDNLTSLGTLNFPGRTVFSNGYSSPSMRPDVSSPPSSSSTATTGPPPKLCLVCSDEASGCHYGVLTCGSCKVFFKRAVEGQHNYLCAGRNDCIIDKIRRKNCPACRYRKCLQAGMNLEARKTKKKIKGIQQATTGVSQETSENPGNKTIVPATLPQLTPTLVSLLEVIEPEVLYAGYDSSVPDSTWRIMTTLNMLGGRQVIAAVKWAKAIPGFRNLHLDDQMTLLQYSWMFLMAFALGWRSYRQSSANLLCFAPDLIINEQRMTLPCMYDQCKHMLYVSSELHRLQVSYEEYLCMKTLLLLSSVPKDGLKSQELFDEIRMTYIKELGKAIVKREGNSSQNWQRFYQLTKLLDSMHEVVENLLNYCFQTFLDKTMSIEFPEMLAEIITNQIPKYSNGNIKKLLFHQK

As for `CCCCCCOC(=O)C(C)C`, the Potency entry in [1], in [2], in assay [3], in assay [4], in assay [5] and in assay [7] was “inactive” in each case. Also, the Potency result in assay [9], in assay [12] and in assay [14] was “inactive” in each case. The compound was classed as inactive in [6], in assay [8], in assay [10], in [11] and in [13].
As for `CCc1c2c(nc3ccc(OC(=O)N4CCC(N5CCCCC5)CC4)cc13)-c1cc3c(c(=O)n1C2)COC(=O)[C@]3(O)CC`, the Potency in assay [1] was 2.66 µM (active); in [5], 11.9 µM (active); in assay [7] it was 12.6 µM [fluorescent] (active); in assay [9] it was 12.6 µM (active); in [12], 12.6 µM [fluorescent] (active); in assay [14], 15.8 µM [fluorescent] (active). The Potency entry in assay [2], in [3] and in assay [4] was “inactive” throughout. Further, the result in assay [6], in [15], in [8], in [10], in assay [16] and in [11] was inactive. In addition, the result in [13] was inactive.
As to `CC1(C)C2=CCCC(C)(C)[C@]23CC[C@H]1C3`, the Potency result in [1], in [2], in assay [3], in assay [4], in [5] and in [7] was “inactive” in each case. In addition, the Potency result in [9], in assay [12], in assay [14], in assay [17] and in [18] was “inactive” in each case. For the same compound, the outcome in assay [6], in [8], in [10], in [16], in assay [11] and in [13] was inactive.
For `Cc1cc(O)c(C(C)C)cc1Cl`, the Potency result in assay [1], in [2], in assay [3], in assay [4], in [7] and in [9] was “inactive” throughout. Moreover, the Potency result in assay [12], in [14] and in assay [17] was “inactive” each time. Also, in assay [5], the Potency entry was “inactive and 4.33 µM (active)”. For the same compound, the outcome in assay [6], in [19], in [10], in assay [16], in assay [11] and in [13] was inactive.
Take `C[Si]1(C)O[Si](C)(C)O[Si](C)(C)O1`: the Potency entry in assay [1], in assay [2], in assay [3], in [4], in assay [5] and in assay [7] was “inactive” in each case. In addition, the Potency entry in assay [9], in assay [12] and in [14] was “inactive” throughout. The result in assay [6], in assay [15], in assay [19], in [8], in [10] and in [16] was inactive. The compound was called inactive in [11] and in assay [13].
In the case of `CC1=NN(c2ccc(C(=O)O)cc2)C(=O)C1`, the Potency entry in [2], in assay [20], in [3], in assay [4], in assay [5] and in [7] was “inactive” each time. In addition, the Potency entry in [9], in assay [12] and in assay [14] was “inactive” each time. Also, the call in assay [6], in assay [15], in assay [19], in assay [8], in assay [10] and in assay [16] was inactive. Moreover, the call in assay [11] and in assay [13] was inactive.
For the compound `C=CCOC(=O)/C=C\C(=O)OCC=C`, the Potency result in assay [2], in assay [20], in [3], in assay [4], in [5] and in assay [7] was “inactive” in each case. For the same compound, the Potency result in [12], in assay [14] and in [17] was “inactive” each time. Besides, the result in [6], in assay [15], in [19], in assay [8], in assay [10] and in assay [13] was inactive.
As to `CCCCC1C(=O)N(c2ccccc2)N(c2ccc(O)cc2)C1=O` (stereo unspecified), in [1], the Potency is 12.7 µM (active). The Potency entry in assay [2], in assay [3] and in assay [4] was “inactive” throughout. Moreover, the fluorescence, relative to Rose Bengal in assay [6] is -0.0374% [at 18.6 µM] (inactive). The values for the fluorescence, % of fluorescein control in assay [15] and in [13] were -0.0204% [at 18.6 µM] (inactive) and -0.17% [at 18.6 µM] (inactive), respectively. Moreover, the fluorescence, % of triamterene in assay [7] is -0.133% [at 18.6 µM] (inactive). Besides, the fluorescence, % of fluorescent control was -0.0017% [at 18.6 µM] (inactive) in [19]; -0.0788% [at 18.6 µM] (inactive) in [9]; 0.0102% [at 18.6 µM] (inactive) in assay [16]; -0.111% [at 18.6 µM] (inactive) in assay [12]; -0.0848% [at 18.6 µM] (inactive) in [14]. Moreover, in assay [10], the activity change was -0.39% [at 18.6 µM] (inactive).
Turning to `CC[C@@H]([C@H](C)O)n1ncn(-c2ccc(N3CCN(c4ccc(OC[C@@H]5CO[C@@](Cn6cncn6)(c6ccc(F)cc6F)C5)cc4)CC3)cc2)c1=O`, the Potency result in assay [1], in assay [2], in [4], in assay [7], in [9] and in assay [12] was “inactive” in each case. The Potency result in assay [14] and in assay [17] was “inactive” throughout. Also, the outcome in [6], in [8], in assay [10], in assay [16], in [11] and in assay [13] was inactive.
Regarding `Cc1c(C(=O)NN2CCCCC2)nn(-c2ccc(Cl)cc2Cl)c1-c1ccc(Cl)cc1`, the Potency result in assay [2], in assay [3], in [4], in [7], in assay [9] and in assay [12] was “inactive” in each case. In addition, the Potency result in assay [14] and in assay [17] was “inactive” in each case. The Potency in assay [20] and in assay [5] was 23.7 µM (active) in each case. The compound was classed as inactive in assay [6], in assay [15], in assay [19], in [8], in [10] and in assay [16]. In addition, the compound was called inactive in assay [11] and in assay [13].
With `ON(Cc1ccccc1)Cc1ccccc1`, the Potency entry in [2], in [20], in assay [3], in assay [4], in assay [5] and in assay [7] was “inactive” throughout. In addition, the Potency entry in [9], in [12], in assay [14] and in assay [17] was “inactive” throughout. The compound was called inactive in assay [6], in assay [15], in [19], in assay [8], in assay [10] and in assay [11]. For the same compound, in [13], the result was inactive.
For the compound `CCCCC(CC)CNCC(CC)CCCC` (stereo unspecified), the Potency result in assay [2], in assay [20], in assay [3], in assay [4], in assay [5] and in assay [7] was “inactive” each time. In addition, the Potency entry in assay [9], in assay [12] and in assay [14] was “inactive” in each case. Besides, the outcome in assay [6], in assay [15], in [19], in assay [10], in [16] and in [11] was inactive. For the same compound, the compound was classed as inactive in assay [13].
